Sampled rows, rich in hits. Any-hit rate of the full collection: about 3.9%.
ERK AVP inh = vasopressin-driven ERK pathway inhibition; HEK293-V1b, vasopressin-stimulated pERK AlphaScreen; 72,000 compounds, 0.99% hits; AID 995; Potency, µM (doses to about 57.5 µM), most hits filed as inhibitors; further: nearly all actives have a fitted effect of over 55% in size
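HEK293 cells stably expressing V1b receptor, preincubated 30 min at 37 °C with compound, then stimulated 5 min with 25 nM vasopressin. Phospho-ERK by AlphaScreen SureFire after 5 h RT; normalized to DMSO and vasopressin; AC50 by Hill fit.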
Casp7 inh = allosteric or competitive inhibitors of human caspase-7; Potency, µM (series often up to 57.5 µM), most hits filed as inhibitors; P55210; 75,000 compounds, 0.02% hits; recombinant caspase-7, Ac-DEVD-AFC fluorescence rate; active means well fitted inhibition curve with a large enough effect in the main read-out, with a control signal flat, not every such curve was filed as active; inconclusive means small, poorly fitted or top-dose-only effect, or a change in a side signal
Tau filament bind = binders of human tau filaments; P10636; recombinant tau filaments, thioflavin S fluorescence, 15 h; filaments grown with octadecylsulfate alongside compound; Potency, µM (highest dose often 57.1 µM); 71,000 compounds, 2% hits;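 further: actives lower thioflavin S fluorescence by blocking filaments or displacing dye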
Target sequence (P10636 whole entry, looked up): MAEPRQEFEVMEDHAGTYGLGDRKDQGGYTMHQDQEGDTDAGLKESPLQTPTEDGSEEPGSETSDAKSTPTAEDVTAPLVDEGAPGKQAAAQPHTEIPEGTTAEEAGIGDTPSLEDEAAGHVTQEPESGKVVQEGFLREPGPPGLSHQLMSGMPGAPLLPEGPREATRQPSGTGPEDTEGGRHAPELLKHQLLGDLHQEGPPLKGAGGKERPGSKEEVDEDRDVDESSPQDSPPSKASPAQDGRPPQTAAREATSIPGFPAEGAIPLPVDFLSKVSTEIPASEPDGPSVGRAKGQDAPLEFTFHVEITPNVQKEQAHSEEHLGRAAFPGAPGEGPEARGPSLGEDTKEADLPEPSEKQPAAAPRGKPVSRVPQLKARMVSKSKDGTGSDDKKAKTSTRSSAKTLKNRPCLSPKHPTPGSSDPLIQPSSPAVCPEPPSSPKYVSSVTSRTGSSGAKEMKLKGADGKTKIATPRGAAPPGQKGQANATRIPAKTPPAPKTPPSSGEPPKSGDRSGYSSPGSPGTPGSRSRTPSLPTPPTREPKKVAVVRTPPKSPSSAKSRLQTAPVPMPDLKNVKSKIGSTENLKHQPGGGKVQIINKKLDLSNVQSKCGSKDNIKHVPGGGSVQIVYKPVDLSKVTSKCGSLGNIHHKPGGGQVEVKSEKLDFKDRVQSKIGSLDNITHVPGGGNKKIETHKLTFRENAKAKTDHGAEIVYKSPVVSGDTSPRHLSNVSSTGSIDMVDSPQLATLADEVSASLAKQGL
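His-tagged recombinant human tau (exons 2, 3 and 10 included), 1 uM, was induced to fibrillize by 30 uM sodium octadecylsulfate with compound present. After 15 h at 37 C, thioflavine S fluorescence (ex 450, em 510 nm) was read.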
Casp1 inh = caspase-1 (human) inhibition, allosteric or competitive | Potency, µM (doses to about 57.5 µM), usual class: inhibitors | Caspase-1 enzyme, Ac-WEHD-AFC fluorogenic rate | P29466 | 75,000 compounds, 0.03% hits
ALOX15 inhib = 15-hLO (ALOX15) enzyme inhibition | Potency, µM (top dose mostly 57.1 µM), hits mostly inhibitors | P16050 | purified 15hLO-1, xylenol orange hydroperoxide absorbance | 74,000 compounds, 1.4% hits; further: nearly all actives have a fitted effect of over 55% in size
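Compounds were preincubated 15 min at room temperature with 40 nM purified human enzyme (25 mM Hepes pH 7.5, 0.01% Triton X-100); 50 uM arachidonic acid reacted 6 min. Fe-xylenol orange detection, 30 min, absorbance ratio 573/405 nm.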
Hits are given with their value; i = inactive; ? = inconclusive; nt = not tested or not shown; [ ] = remark or other dose. Unless noted, the call rests on the fitted dose curve; in most records, active means well fitted curve in the direction sought with a large enough effect; inconclusive means small, poorly fitted or top-dose-only effect, or another doubt; inactive means no such curve, though single readings can be large; an effect the other way counts as inactive or inconclusive.

SMILES	ERK AVP inh	Casp7 inh	Tau filament bind	Casp1 inh	ALOX15 inhib
CCOC(=O)CCN1C(=O)[C@H]2[C@H]3[C@H](O)[C@H](O)C/C(=N/NC(=O)OCC)[C@H]3CC[C@@H]2C1=O	i[11.5 µM]	i[11.5 µM]	nt	i[11.5 µM]	i[11.4 µM]
C/C(=N\[N+](C)(C)C)c1ccc(C)c(C)c1	i[11.5 µM]	i[11.5 µM]	i[11.4 µM]	i[11.5 µM]	i[11.4 µM]
CC(C)(C)C(=O)COC(=O)c1cccc(NC(=O)c2ccco2)c1	i	i	i	i	i
CCOc1ccc(OCc2ccc(C(=O)Nc3ccc(Cl)cn3)o2)cc1	i	i	i	?	i
C/C=C(/C(=C/C)c1ccc(O)cc1)c1ccc(O)cc1	i	i	nt	i	25.1µM
COCCn1c(=O)c(-c2cccc(C#N)c2)nc2cnc(OCc3ccccc3)nc21	i	i	25.1µM	?	i
O=C(O)/C=C\C(=O)Nc1ncn[nH]1	i[11.5 µM]	i[11.5 µM]	i[11.4 µM]	i[11.5 µM]	i[11.4 µM]
COC(=O)[C@@]1(Cc2ccccc2)[C@H]2c3cc(C(=O)N4CCCC4)n(Cc4ccccc4)c3C[C@H]2CN1C(=O)c1ccccc1	i	i	i	i	nt
Cc1ccc(-c2csc(NC(=O)c3ccno3)n2)cc1	i	i	31.6µM	i	i
O=C1c2ccccc2C(Nc2ccc(F)c(Cl)c2)N1Cc1ccco1 (configuration not stated)	?	i	13µM	i	?
COCCn1c(=O)c(C)nc2cnc(N3CCOCC3)nc21	i	i	i	i	i
Oc1ccc(Cl)cc1C=Nc1cnc2ccccc2c1	i[11.5 µM]	i[11.5 µM]	i[11.4 µM]	i[11.5 µM]	i[11.4 µM]
Cc1cc(C)n(-c2ncc(-c3ccccc3)nn2)n1	nt	i	25µM	i	i
CC(C)(C)COS(=O)OCC(C)(C)C	i[11.5 µM]	i[11.5 µM]	i[11.4 µM]	i[11.5 µM]	i[11.4 µM]
O=C(Nc1cccc2ccccc12)N1CCN(Cc2ccccc2)CC1	i	i	i	i	0.63µM
CC(=O)[C@@H](C)CCO[C@@]1(C)OCC[C@@H]1C	i[11.5 µM]	i[11.5 µM]	i[11.4 µM]	i[11.5 µM]	i[11.4 µM]
O=C(O)CCc1ccc(-c2ccccc2)[nH]1	i[11.5 µM]	i[11.5 µM]	i[11.4 µM]	i[11.5 µM]	i[11.4 µM]
Cc1cnc(CNc2ncncc2-c2cccc(NS(C)(=O)=O)c2)cn1	i	i	i	i	i
Cc1ccc(N=Cc2cccc(O)c2O)c(C)c1	nt	i	nt	i	6.31µM
C#CCCCO/N=C1/C[C@@H](O)[C@@H](O)[C@@H]2[C@@H]3C(=O)N(CCC(=O)OCC)C(=O)[C@H]3CC[C@H]12	i[11.5 µM]	i[11.5 µM]	nt	i[11.5 µM]	i[11.4 µM]
Cc1ccc(-c2[nH]nc3c2C(c2ccoc2)C(C#N)=C(N)O3)cc1C (configuration not stated)	i	i	i	i	25µM
CCN(CCCNC(=O)CC1Oc2ccc(C)cc2NC1=O)Cc1ccccc1 (configuration not stated)	i	i	i	i	10µM
CC(=O)N1CCC2(CCCN(Cc3nccs3)C2)CC1	i	i	i	i	i
CCOc1cc(C2C(C#N)=C(N)Oc3n[nH]c(-c4ccccc4)c32)ccc1O (configuration not stated)	16µM	i	i	i	i
COc1ccc(-n2c(=O)c(-c3ccccc3)nc3cnc(N4CCNCC4)nc32)cc1	i	i	?	i	i
SMILES	ERK AVP inh	Casp7 inh	Tau filament bind	Casp1 inh	ALOX15 inhib
CCOc1ccc(N2C(=O)c3cccnc3C2Nc2ccc(Cl)cc2)cc1 (configuration not stated)	i	i	i	i	i
CCOc1ccc(OCC)c(NS(=O)(=O)c2cccc3nsnc23)c1	i	i	25.1µM	i	i
N#Cc1c2c(c(=S)n(-c3ccccc3)c1N)CCCC2	i	?	i[11.4 µM]	nt	1.6µM
O=c1cnc2cncnc2n1Cc1ccccc1Cl	i	i	i	i	i
O=C(Nc1ccc(F)cc1F)c1cc(-c2ccco2)on1	i	i	20µM	i	i
CCS(=O)(=O)Nc1c(C(=O)OC)[nH]c2ccccc12	i	i	i	i	i
CCOc1[nH]c(/N=C/c2ccco2)c(C#N)c1C#N	i	i	i	i	25µM
N#CC1=C(N)SC(N)=C(C#N)C1c1cccc(Oc2ccccc2)c1	i	i	i	i	5µM
Cc1ccc(NC2c3ncccc3C(=O)N2c2ccccc2C)cc1C (configuration not stated)	?	i	?	i	25µM
O=C(Nc1nc(-c2ccccc2)cs1)c1cccs1	15.8µM	i	i	i	12.6µM
CCOc1ccc2c(c1)c1nnc(SCC3CCCO3)nc1n2C (configuration not stated)	?	i	32µM	i	i
COc1cc([C@@H]2Oc3cc([C@H]4Oc5cc(O)cc(O)c5C(=O)[C@H]4O)ccc3O[C@H]2CO)ccc1O	i	i	?	i	2µM
FC(F)(F)c1cc(-c2ccc3c(c2)OCO3)nc(NCc2ccco2)n1	i	i	i	i	20µM
CCOC(=O)N1CCC(NC(=O)c2cc3c(-c4ccccc4F)nn(C)c3s2)CC1	5µM	i	i	i	i
COc1ccccc1OCCCCNCCO	i	i	i	i	i
O=C(c1ccco1)N1CCC2(CC1)CN(c1cccc(-c3ccccc3)c1)C2	i	i	i	i	i
CC(=O)C1=C(C)NC(SCC(=O)c2ccc(Cl)cc2Cl)=C(C#N)C1c1ccco1 (configuration not stated)	i	?	i	nt	12.6µM
O=C(Nc1nc(-c2ccc(Cl)s2)cs1)c1cccs1	10µM	i	i	i	25.1µM
COc1cccc2c1C(=O)CC(c1ccccc1)O2 (configuration not stated)	i	i	nt	i	i
O=C(C1CCN(S(=O)(=O)c2ccc3ccccc3c2)CC1)N1CCN(c2ncccn2)CC1	25µM	i	i	i	i
CCOC(=O)NC1(NCc2ccccc2)Oc2ccccc2O1	i	i	i	i	i
Cc1cccc2sc(NC(=O)CNS(=O)(=O)c3ccc(Br)s3)nc12	20µM	i	i	i	i
CN1C=CC=C/C1=C1\SC(=S)N(C2CCCCC2)C1=O	?	i	4µM	i	i[11.4 µM]
Cc1noc(C)c1-c1nccc(-n2ccnc2)n1	i	i	i	i	i
Cc1ccc2nc(NC(=O)CNS(=O)(=O)c3ccc(Br)s3)sc2c1	i	i	i	i	i
SMILES	ERK AVP inh	Casp7 inh	Tau filament bind	Casp1 inh	ALOX15 inhib
O=c1c2ccccc2nc(-c2ccccc2)n1CCN1CCOCC1	i	i	i	i	i
Cc1ccc(S(=O)(=O)N2CCC(C(=O)N[C@@H](C)C(=O)Nc3ccc4c(c3)OCO4)CC2)cc1	i	i	10µM	i	i
CC1CCCCN1CCCNC(=O)c1ccc(Cc2nc3ccccc3[nH]2)cc1 (configuration not stated)	nt	i	nt	i	i
CCN1C(=O)/C(=C2/C=CC=CN2C)OC1=S	i	i	i[11.4 µM]	i	i[11.4 µM]
O=C(NCCc1ccccc1)C1CCCN(S(=O)(=O)c2cccc3nonc23)C1 (configuration not stated)	i	i	i	i	i
CCc1ccc(C2C(C#N)=C(N)SC(N)=C2C#N)cc1	i	i	i[11.4 µM]	i	0.63µM
COc1ccccc1CNc1nc2ccccc2n1CCN1CCCCC1	i	i	i	i	i
CC(=O)c1ccc(NC(=O)C2CCN(S(=O)(=O)c3cccc4cccnc34)CC2)cc1	i	i	i	i	i
O=C(O)c1ccc(/C=N\N=C2c3ccccc3-c3ccccc32)cc1	i[11.5 µM]	i[11.5 µM]	i[11.4 µM]	i[11.5 µM]	i[11.4 µM]
c1coc(-c2nc(-c3ccco3)c(-c3ccco3)nc2-c2ccco2)c1	i	?	?	nt	2µM
C[C@@H]1O[C@@H](n2cc(F)c(=O)[nH]c2=O)[C@H](O)[C@@H]1O	i	i	i	i	i
